# Measured values reported in PubChem BioAssay.
# Values joined by “and” are separate entries in the source; they are usually repeats but may differ in a detail not shown here. Equal entries are not always repeated. Active and inactive are the calls of the source.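 The calls were made as follows, unless noted: active = at least 20% inhibition of 6-phosphogluconate dehydrogenase activity; inactive = the rest.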
# Columns and labels:
# [1] = target: 6-phosphogluconate dehydrogenase, decarboxylating (Homo sapiens) (UniProt P52209); test: 6PGD enzyme inhibitors, primary screen, biochemical, human, recombinant enzyme, NADPH absorbance (AID 1159550); conditions: recombinant 6PGD, NADPH absorbance 341 nm; at 10 µM; stronger effect = higher value
# [2] = liver-stage malaria parasite growth inhibition, primary screen, cell-based, HepG2, luciferase luminescence, HepG2 viability (AID 624349; in the data active = parasite load remaining mostly below about 12%, no sharp cut-off; inactive = mostly above about 10%;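 also: 100% = mean of DMSO negative control wells on the same plate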); conditions: P. berghei liver stage in HepG2, luciferase luminescence, concentration not given here; parasite load remaining: stronger effect = lower value; viability: measured here: HepG2 viability without parasites
# [3] = sensitizers of A549 cells to miR-34 induction, primary screen, imaging, A549 dox-inducible miR-34, nuclei and caspase counts (AID 1347080;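 active = compounds whose cell count with miR-34 switched on is under 0.7 times the count with it off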); conditions: A549 miR-34 inducible, Hoechst nuclei count, 48 h
# [4] = target: NAD(+) hydrolase SARM1 (Homo sapiens) (UniProt Q6SZW1); test: SARM1 TIR NADase inhibitors, cell lysate, NAD-Glo luminescence (AID 1508614;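 active = compound whose remaining NAD level is above about 45 nM, limit read from the data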;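 also: higher remaining NAD means stronger inhibition of SARM1 NADase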); conditions: SAM-TIR HEK293T lysate NADase, at 1 µM, stronger effect = higher value
# [5] = target: Mitogen-activated protein kinase 7 (Homo sapiens) (UniProt Q13164); test: ERK5 transactivation activators in reporter cells, primary screen, cell-based, HTS (AID 1508626;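 active = luciferase signal above three times the same-plate solvent-only control wells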;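 also: luciferase driven by Gal4-ERK5 fusion binding five Gal4 sites before minimal TATA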); conditions: HeLa Gal4-ERK5 transactivation, 18 h, at 5 µM, stronger effect = higher value
# [6] = polyglutamine-triggered caspase-3 activation inhibitors, cell-based (AID 1583); conditions: polyglutamine-induced caspase-3 activation, cell assay; stronger effect = higher value;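 tested at 10 µM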
# [7] = suppressors of polyQ aggregation in yeast, 75Q-TubU reporter (AID 1593); conditions: Yeast 75Q polyglutamine aggregation reporter
# [8] = inhibitors of mitochondrial cytochrome c release, biochemical, purified mitochondria (AID 1603); conditions: stronger effect = lower value;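 also: mouse liver mitochondria challenged with calcium chloride; signal normalized to the plate average as 100%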
# [9] = differential killing of epithelial or mesenchymal cells, primary screen, imaging, PC-3E GFP, TEM4-18 mCherry, co-culture (AID 1345086;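 active = compounds killing one labelled cell type while sparing the other, by normalised counts and ratio limits, not self-fluorescent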;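 as to all read-outs here: cells exposed to compound for 72 h before imaging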;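 as to red/green cell ratio (normalised): normalised mesenchymal count divided by normalised epithelial count so high means epithelial killing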); conditions: imaging cell counts, at 1 µM; for red/green cell ratio (normalised): actives lie on both sides
# [10] = test system: Aerobactin synthetase IucA (Klebsiella pneumoniae hvKP1); test: Biochemical IucA enzyme inhibition primary screen of the Spectrum library (AID 1346200; call rule not given here;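 also: 100% = wells without compound and 0% = wells lacking enzyme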); conditions: malachite green pyrophosphate, A620, at 8 µM, stronger effect = lower value
# [11] = hESC survival regulators, cell-based (AID 493140; call rule not given here;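 also: cells exposed to compounds for four days before counting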); conditions: human embryonic stem cell survival screen; stronger effect = higher value
# [12] = survival rescue of mitochondrial mutant cells in low glucose, primary screen, MELAS cybrids, Rieske KO mouse fibroblasts, CellTiter-Glo (AID 1508586;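 active = mean z-score across replicates of 1.96 or higher in either the MELAS or the Rieske mutant cell line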;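 also: z relative to plate mean and SD of compound and empty wells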)
# [13] = measured here: relative caspase fold change +Dox/-Dox
# [14] = measured here: total cells with miR-34 induction, stronger effect = lower value
# [15] = measured here: total cells without miR-34 induction
# [16] = measured here: epithelial PC-3E GFP cell survival
# [17] = measured here: mesenchymal TEM4-18 mCherry cell survival
# [18] = MELAS cybrid survival, CellTiter-Glo 48 h, stronger effect = higher value
# [19] = Rieske KO mouse fibroblast survival, CellTiter-Glo 72 h
# [20] = counts scaled to control wells, 1 = unselective
# Sequence of Mitogen-activated protein kinase 7 (Homo sapiens) (Q13164 whole entry, looked up, the tested form may be a part): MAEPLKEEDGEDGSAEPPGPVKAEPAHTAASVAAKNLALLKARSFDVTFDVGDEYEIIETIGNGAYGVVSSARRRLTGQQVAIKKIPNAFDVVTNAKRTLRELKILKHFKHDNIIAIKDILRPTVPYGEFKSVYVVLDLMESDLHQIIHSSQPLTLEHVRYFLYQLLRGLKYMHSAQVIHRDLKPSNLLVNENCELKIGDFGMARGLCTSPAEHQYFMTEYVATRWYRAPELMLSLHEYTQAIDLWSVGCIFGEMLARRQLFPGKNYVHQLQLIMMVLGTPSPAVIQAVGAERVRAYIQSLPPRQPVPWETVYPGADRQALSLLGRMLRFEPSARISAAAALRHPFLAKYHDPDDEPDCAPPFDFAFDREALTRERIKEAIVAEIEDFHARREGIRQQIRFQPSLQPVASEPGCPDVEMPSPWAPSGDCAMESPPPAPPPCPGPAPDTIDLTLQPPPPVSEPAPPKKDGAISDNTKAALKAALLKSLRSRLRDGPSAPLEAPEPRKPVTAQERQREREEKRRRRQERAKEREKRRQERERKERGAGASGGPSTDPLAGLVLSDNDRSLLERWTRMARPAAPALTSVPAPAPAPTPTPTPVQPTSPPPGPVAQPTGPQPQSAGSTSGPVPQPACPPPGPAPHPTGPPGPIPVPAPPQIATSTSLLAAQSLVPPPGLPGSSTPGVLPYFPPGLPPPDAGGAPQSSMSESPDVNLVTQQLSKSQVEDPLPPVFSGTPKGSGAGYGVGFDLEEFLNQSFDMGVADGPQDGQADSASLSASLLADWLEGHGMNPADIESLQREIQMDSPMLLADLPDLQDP
# Sequence of 6-phosphogluconate dehydrogenase, decarboxylating (Homo sapiens) (P52209 whole entry, looked up): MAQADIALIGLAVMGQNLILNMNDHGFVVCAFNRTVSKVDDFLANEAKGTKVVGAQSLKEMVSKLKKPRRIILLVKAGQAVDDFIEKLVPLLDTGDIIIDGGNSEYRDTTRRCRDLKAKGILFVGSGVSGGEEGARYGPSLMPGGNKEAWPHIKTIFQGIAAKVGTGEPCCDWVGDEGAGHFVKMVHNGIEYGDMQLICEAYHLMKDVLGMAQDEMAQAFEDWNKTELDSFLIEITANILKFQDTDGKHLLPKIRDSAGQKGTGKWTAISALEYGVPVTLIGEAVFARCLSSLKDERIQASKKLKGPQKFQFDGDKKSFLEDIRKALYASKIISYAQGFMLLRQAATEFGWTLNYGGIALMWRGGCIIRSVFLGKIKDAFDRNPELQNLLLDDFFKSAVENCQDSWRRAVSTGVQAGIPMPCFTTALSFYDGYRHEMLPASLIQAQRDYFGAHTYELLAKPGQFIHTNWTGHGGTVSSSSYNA
# Sequence of NAD(+) hydrolase SARM1 (Homo sapiens) (Q6SZW1 whole entry, looked up, the tested form may be a part): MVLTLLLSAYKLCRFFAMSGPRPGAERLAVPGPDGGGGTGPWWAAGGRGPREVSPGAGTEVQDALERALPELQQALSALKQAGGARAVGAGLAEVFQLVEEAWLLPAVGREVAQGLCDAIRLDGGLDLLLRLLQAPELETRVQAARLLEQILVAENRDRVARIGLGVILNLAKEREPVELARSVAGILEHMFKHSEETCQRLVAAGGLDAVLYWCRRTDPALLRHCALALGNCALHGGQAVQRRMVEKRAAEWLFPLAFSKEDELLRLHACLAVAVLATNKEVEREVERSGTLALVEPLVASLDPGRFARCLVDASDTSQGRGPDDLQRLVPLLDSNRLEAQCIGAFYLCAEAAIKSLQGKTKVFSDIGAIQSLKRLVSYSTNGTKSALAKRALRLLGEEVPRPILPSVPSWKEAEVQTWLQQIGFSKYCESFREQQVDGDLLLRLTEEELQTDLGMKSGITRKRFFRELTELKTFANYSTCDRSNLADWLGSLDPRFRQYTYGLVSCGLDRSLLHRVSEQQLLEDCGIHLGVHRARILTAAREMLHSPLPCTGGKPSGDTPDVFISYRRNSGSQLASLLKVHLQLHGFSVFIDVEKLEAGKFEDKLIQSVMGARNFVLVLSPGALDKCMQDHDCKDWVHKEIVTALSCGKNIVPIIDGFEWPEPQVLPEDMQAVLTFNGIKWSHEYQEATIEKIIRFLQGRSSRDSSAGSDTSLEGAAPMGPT
compound,measurement,setting,value
CN[C@H]1C[C@@H](N)[C@H](O)[C@@H](O[C@@H]2O[C@H](CO)[C@H](O)[C@@H]3OC4(O[C@H]23)O[C@H]([C@@H](N)CO)[C@H](O)[C@@H](O)[C@H]4O)[C@@H]1O (stereo not given in full),inhibition,[1],14.7% (inactive)
COc1cc2c(cc1OC)[C@H]1C(=O)c3ccc4c(c3O[C@H]1CO2)C[C@@H](C(C)C)O4,inhibition,[1],-1.45% (inactive)
C=C[C@H]1CN2CC[C@H]1C[C@@H]2[C@@H](O)c1ccnc2ccccc12,parasite load remaining,[2],63% (inactive)
same,viability,[2],116%
same,inhibition,[1],-5.19% (inactive)
same,fold change,"[3]; stronger effect = lower value, cell number ratio, induced over uninduced",0.868 (inactive)
same,fold change,[3]; [13],1.48
same,cell count,[3]; [14],8930
same,cell count,[3]; [15],10300
same,remaining NAD,[4],10 nM (inactive)
same,luciferase signal,[5],40 AU (inactive)
Clc1ccc(COC(Cn2ccnc2)c2ccc(Cl)cc2Cl)c(Cl)c1 (stereo not given),inhibition,[6],16.3%
same,score,[7],-0.06
same,cytochrome c release ratio,[8],0.32
same,inhibition,[1],-24.1% (inactive)
same,red/green cell ratio (normalised),[9],1.04 (inactive)
same,normalised cell number,[9]; [16],0.94
same,normalised cell number,[9]; [17],0.97
same,activity remaining,[10],98.2% (inactive)
same,remaining NAD,[4],10 nM (inactive)
same,luciferase signal,[5],48 AU (inactive)
ClC1=C(Cl)[C@]2(Cl)[C@H]3[C@H]([C@@H]4C=C[C@H]3C4)[C@@]1(Cl)C2(Cl)Cl,inhibition,[1],6.64% (inactive)
COP(=O)(OC)OC(C)C(C)=O (stereo not given),inhibition,[1],13.2% (inactive)
CC[C@@]1(O)C(=O)OCc2c1cc1n(c2=O)Cc2cc3ccccc3nc2-1,inhibition,[6],-22.8%
same,score,[7],1.92
same,cytochrome c release ratio,[8],0.94
same,survival,[11],0.833 (inactive)
same,inhibition,[1],3.3% (inactive)
same,red/green cell ratio (normalised),[9],1.07 (inactive)
same,normalised cell number,[9]; [16],0.28
same,normalised cell number,[9]; [17],0.3
same,activity remaining,[10],107% (inactive)
same,z-score,[12]; [18],-0.725 (inactive) and -0.263 (inactive) and -1.18 (inactive)
same,z-score,[12]; [19],0.467 and -0.232 and -0.237
same,luciferase signal,[5],28 AU (inactive)
C=C[C@H]1CN2CC[C@H]1C[C@H]2[C@H](O)c1ccnc2ccccc12,inhibition,[6],21%
same,score,[7],1.18
same,cytochrome c release ratio,[8],0.75
same,parasite load remaining,[2],56.2% (inactive) and 85.6% (inactive) and 31.1% (inactive)
same,viability,[2],103% and 68.9% and 98.9%
same,inhibition,[1],5.53% (inactive)
same,red/green cell ratio (normalised),[9],1.04 (inactive)
same,normalised cell number,[9]; [16],1.08
same,normalised cell number,[9]; [17],1.12
same,activity remaining,[10],97.1% (inactive)
same,fold change,[3]; stronger effect = lower value,0.86 (inactive) and 0.872 (inactive)
same,fold change,[3]; [13],1.26 and 3.36
same,cell count,[3]; [14],9250 and 11500
same,cell count,[3]; [15],10800 and 13200
same,remaining NAD,[4],10 nM (inactive)
same,luciferase signal,[5],48 AU (inactive)
COc1cc2c(cc1OC)[C@@]13CCN4CC5=CCO[C@H]6CC(=O)N2[C@H]1[C@H]6[C@H]5C[C@H]43,parasite load remaining,[2],80.5% (inactive)
same,viability,[2],63.8%
same,inhibition,[1],7.74% (inactive)
same,remaining NAD,[4],10 nM (inactive)
same,luciferase signal,[5],76 AU (inactive)
CC(C)CC(N(C)C)C1(c2ccc(Cl)cc2)CCC1 (stereo not given),inhibition,[1],14.3% (inactive)
same,red/green cell ratio (normalised),[9],1.04 (inactive)
same,normalised cell number,[9]; [16],0.98
same,normalised cell number,[9]; [17],1.02
same,activity remaining,[10],121% (inactive)
same,z-score,[12]; [18],0.37 (inactive) and 0.394 (inactive)
same,z-score,[12]; [19],0.153 and 0.475
same,remaining NAD,[4],10 nM (inactive)
same,luciferase signal,[5],60 AU (inactive)
C[C@H]1CC[C@]2(NC1)O[C@H]1C[C@H]3[C@@H]4CC[C@H]5C[C@@H](O[C@@H]6O[C@H](CO)[C@H](O[C@@H]7O[C@H](CO)[C@@H](O)[C@H](O[C@@H]8OC[C@@H](O)[C@H](O)[C@H]8O)[C@H]7O[C@@H]7O[C@H](CO)[C@@H](O)[C@H](O)[C@H]7O)[C@H](O)[C@H]6O)CC[C@]5(C)[C@H]4CC[C@]3(C)[C@H]1[C@@H]2C,inhibition,[1],1.84% (inactive)
CC1=CC(=O)C2=C(C)C[C@H](O)[C@H]3[C@H](C)C(=O)O[C@@H]3C12 (stereo not given in full),inhibition,[1],-7.67% (inactive)
CC[C@H]1CN2CC[C@H]1C[C@@H]2[C@@H](O)c1ccnc2ccc(OC)cc12,inhibition,[1],5.31% (inactive)
same,remaining NAD,[4],10 nM (inactive)
same,luciferase signal,[5],16 AU (inactive)
C=CCN1CC[C@]23c4c5ccc(O)c4O[C@H]2C(=O)CC[C@@]3(O)[C@H]1C5,survival,[11],31.3 (inactive)
same,inhibition,[1],-2.77% (inactive)
same,z-score,[12]; [18],0.056 (inactive) and 0.0574 (inactive)
same,z-score,[12]; [19],-0.112 and -0.417
same,remaining NAD,[4],10 nM (inactive)
same,luciferase signal,[5],32 AU (inactive)
CC(=O)O[C@H]1CC[C@]2(C)C3CC[C@]4(C)[C@@H](C5=CC(=O)OC5)[C@@H](OC(C)=O)C[C@]4(O)C3CC[C@@H]2C1 (stereo not given in full),inhibition,[1],0.446% (inactive)
COc1ccc(C[C@H]2NC[C@H](O)[C@H]2OC(C)=O)cc1,inhibition,[6],72.2%
same,score,[7],0.1
same,cytochrome c release ratio,[8],0.83
same,parasite load remaining,[2],-43.5% (inactive) and -0.655% (inactive)
same,viability,[2],60.3% and 76.2%
same,inhibition,[1],-19.6% (inactive)
same,red/green cell ratio (normalised),[9],0.63 (inactive)
same,normalised cell number,[9]; [16],0.16
same,normalised cell number,[9]; [17],0.1
same,activity remaining,[10],92.2% (inactive)
same,fold change,[3]; stronger effect = lower value,0.919 (inactive) and 1.04 (inactive)
same,fold change,[3]; [13],1.66
same,cell count,[3]; [14],1170 and 1230
same,cell count,[3]; [15],1270 and 1190
same,luciferase signal,[5],16 AU (inactive)
CCCC(C)C1(CC)C(=O)NC(=S)NC1=O (stereo not given),inhibition,[1],-1.13% (inactive)
CCCCCCCCCc1ccc(O)cc1,inhibition,[1],10.5% (inactive)
same,red/green cell ratio (normalised),[9],0.85 (inactive)
same,normalised cell number,[9]; [16],1.34
same,normalised cell number,[9]; [17],1.14
CCc1cccc(C)c1N(C(=O)CCl)C(C)COC (stereo not given),inhibition,[1],3.27% (inactive)
COc1cc2c(cc1OC)-c1c(oc3c4c(ccc3c1=O)OC(C(C)C)C4)CO2 (stereo not given),inhibition,[1],-6.79% (inactive)
same,red/green cell ratio (normalised),[9]; [20],0.93 (inactive)
same,normalised cell number,[9]; [16],0.99
same,normalised cell number,[9]; [17],0.92
O=C(O)COc1ccc(Cl)cc1Cl,inhibition,[1],-20.1% (inactive)
same,red/green cell ratio (normalised),[9],1.22 (inactive)
same,normalised cell number,[9]; [16],0.89
same,normalised cell number,[9]; [17],1.08
CN[C@@H](Cc1c[nH]c2ccccc12)C(=O)O,inhibition,[1],8.96% (inactive)
CCOCN(C(=O)CCl)c1c(C)cccc1CC,inhibition,[1],4.9% (inactive)
c1ccc2c(c1)cc1ccc3cccc4ccc2c1c34,inhibition,[1],5.92% (inactive)
same,red/green cell ratio (normalised),[9],0.86 (inactive)
same,normalised cell number,[9]; [16],1.22
same,normalised cell number,[9]; [17],1.05
CCC(C)C(=O)c1c(O)c(C)c2oc3c(C)c(O)c(C(=O)C(C)CC)c(O)c3c2c1O (stereo not given),inhibition,[1],4.14% (inactive)
O=c1ccc2cc(O[C@@H]3O[C@H](CO)[C@@H](O)[C@H](O)[C@H]3O)c(O)cc2o1,inhibition,[6],-24.4%
same,score,[7],1.12
same,cytochrome c release ratio,[8],0.85
same,parasite load remaining,[2],71.6% (inactive)
same,viability,[2],71.7%
same,inhibition,[1],-2.58% (inactive)
same,red/green cell ratio (normalised),[9],1.25 (inactive)
same,red/green cell ratio (normalised),[9]; [20],0.97 (inactive)
same,normalised cell number,[9]; [16],0.87 and 1.04
same,normalised cell number,[9]; [17],1.09 and 1
same,activity remaining,[10],95.9% (inactive)
same,luciferase signal,[5],92 AU (inactive)
